Measurements reported in the supplement of paper PMC12669032.

Assays:
Assay in all cases: growth AUC relative to DMSO control (median of replicates) (fraction); higher = more growth (less inhibition), active = hit call of the paper
Conditions in all cases: 20 µM; 24 h;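 active = AUC reduced over 20% with Padj below 0.05 in at least 2 of 3 replicates; inactive = otherwise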
[1] = system: Akkermansia muciniphila
How it was run: (§1)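 Gut bacteria were grown singly in mGAM at 37 °C without oxygen, from OD600 0.05, alongside 20 µM compound in 1% DMSO, and OD600 was read each hour for 24 h. Area under the growth curve was normalised to the median of solvent-only wells per plate, or to row and column medians on the industrial chemical plate. The minimum OD was set to 0 beforehand, and the reported value is the median of three biological replicates grown on separate days.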

[2] = system: Bacteroides caccae
How it was run: as §1

[3] = system: Bacteroides clarus
How it was run: as §1

[4] = system: Bacteroides dorei
How it was run: as §1

[5] = system: Bacteroides stercoris
How it was run: as §1

[6] = system: Bacteroides thetaiotaomicron
How it was run: as §1

[7] = system: Bacteroides uniformis
How it was run: as §1

[8] = system: Bifidobacterium longum subsp. longum
How it was run: as §1

[9] = system: Clostridium difficile
How it was run: as §1

[10] = system: Collinsella aerofaciens
How it was run: as §1

[11] = system: Coprococcus comes
How it was run: as §1

[12] = system: Escherichia coli ED1a
How it was run: as §1

[13] = system: Escherichia coli IAI1
How it was run: as §1

[14] = system: Eubacterium rectale
How it was run: as §1

[15] = system: Fusobacterium nucleatum subsp. animalis
How it was run: as §1

[16] = system: Lactobacillus gasseri
How it was run: as §1

[17] = system: Lactobacillus paracasei
How it was run: as §1

[18] = system: Odoribacter splanchnicus
How it was run: as §1

[19] = system: Parabacteroides distasonis
How it was run: as §1

[20] = system: Parabacteroides merdae
How it was run: as §1

Measured: growth AUC

CCOC(=O)N(C)C(=O)CSP(=S)(OCC)OCC
inactive: [1] 1.11 | [2] 1.04 | [3] 0.999 | [4] 1.01 | [5] 1.01 | [6] 0.994 | [7] 0.991 | [8] 0.991 | [9] 1.01 | [10] 0.997 | [11] 1.01 | [12] 1.01 | [13] 0.987 | [14] 0.898 | [15] 1.1 | [16] 1.03 | [17] 1.03 | [18] 1.03 | [19] 0.999 | [20] 0.985

Cc1cc(C)nc(Nc2ccccc2)n1
inactive: [1] 0.869 | [2] 0.98 | [3] 0.957 | [4] 1 | [5] 0.987 | [6] 0.957 | [7] 0.97 | [8] 1 | [9] 0.983 | [10] 0.999 | [11] 0.986 | [12] 1.01 | [13] 0.974 | [14] 0.983 | [15] 1.01 | [16] 1.09 | [17] 0.988 | [18] 0.965 | [19] 1 | [20] 0.971

CC(C)N(Cc1ccccc1)C(=O)C(C)(C)C
inactive: [1] 1.11 | [2] 0.928 | [3] 0.976 | [4] 0.936 | [5] 0.958 | [6] 0.98 | [7] 0.999 | [8] 1.04 | [9] 0.937 | [10] 0.92 | [11] 0.988 | [12] 0.966 | [13] 0.971 | [14] 1.03 | [15] 0.969 | [16] 0.814 | [17] 0.934 | [18] 1.07 | [19] 0.989 | [20] 0.948

CCC1(C(=O)NC(C)c2ccc(Cl)cc2)C(C)C1(Cl)Cl (stereo not given)
inactive: [1] 1.18 | [2] 0.963 | [3] 0.985 | [4] 0.884 | [5] 0.958 | [6] 0.909 | [7] 0.881 | [8] 0.969 | [9] 0.969 | [10] 0.942 | [11] 0.97 | [12] 0.964 | [13] 1 | [14] 1 | [15] 0.886 | [16] 0.871 | [17] 0.955 | [18] 0.851 | [20] 0.91
active: [19] 0.641

O=C(O)c1cc(Oc2ccc(C(F)(F)F)cc2Cl)ccc1[N+](=O)[O-]
inactive: [1] 1.01 | [2] 1.04 | [3] 0.925 | [4] 0.916 | [5] 0.84 | [6] 1.02 | [7] 0.985 | [8] 1.06 | [9] 0.966 | [10] 0.956 | [11] 0.967 | [12] 0.992 | [13] 0.948 | [14] 1.06 | [15] 0.957 | [16] 0.95 | [17] 0.966 | [18] 1.03 | [19] 0.896 | [20] 0.971

Cc1ccccc1[N+](=O)[O-]
inactive: [1] 1 | [2] 0.996 | [3] 1 | [4] 1.02 | [5] 1.01 | [6] 1.01 | [7] 0.995 | [8] 0.991 | [9] 1 | [10] 1 | [11] 1 | [12] 0.997 | [13] 0.992 | [14] 1 | [15] 1.03 | [16] 1.02 | [17] 0.999 | [18] 0.994 | [19] 1.06 | [20] 0.995

O=C(O)COc1ccc(Cl)cc1Cl
inactive: [1] 0.866 | [2] 1.03 | [3] 0.979 | [4] 0.996 | [5] 0.986 | [6] 1 | [7] 0.998 | [8] 1 | [9] 1.02 | [10] 0.988 | [11] 1.02 | [12] 1.01 | [13] 0.991 | [14] 0.943 | [15] 0.947 | [16] 1.08 | [17] 1.05 | [18] 0.958 | [19] 0.988 | [20] 0.982

Cc1ccc(-c2c(Cl)nc(C#N)n2S(=O)(=O)N(C)C)cc1
active: [7] 0.639 | [19] 0.551
inactive: [1] 0.913 | [2] 0.844 | [3] 0.817 | [4] 0.904 | [5] 0.931 | [6] 0.906 | [8] 1.03 | [9] 0.96 | [10] 1.02 | [11] 1.03 | [12] 0.944 | [13] 1.02 | [14] 0.992 | [15] 1.09 | [16] 1 | [17] 1.03 | [18] 0.989 | [20] 0.818

O=C(O)c1ccc(=O)[nH]c1
inactive: [1] 1.06 | [2] 1.02 | [3] 1.01 | [4] 1.02 | [5] 0.972 | [6] 0.984 | [7] 1.01 | [8] 1 | [9] 1.01 | [10] 0.977 | [11] 0.999 | [12] 0.99 | [13] 1.03 | [14] 0.976 | [15] 0.982 | [16] 0.972 | [17] 0.987 | [18] 0.985 | [19] 1.02 | [20] 0.983

COC(=O)COc1ccc(Cl)cc1Cl
inactive: [1] 0.95 | [2] 0.944 | [3] 0.983 | [4] 0.969 | [5] 0.853 | [6] 1.01 | [7] 1.04 | [8] 0.914 | [9] 1 | [10] 0.925 | [11] 0.98 | [12] 0.968 | [13] 0.968 | [14] 1.21 | [15] 0.946 | [16] 0.915 | [17] 1.04 | [18] 1.14 | [19] 0.931 | [20] 0.964

O=C(Nc1ccc(F)cc1F)c1cccnc1Oc1cccc(C(F)(F)F)c1
inactive: [1] 0.947 | [2] 0.929 | [3] 0.965 | [4] 0.882 | [5] 0.924 | [6] 0.966 | [7] 1.01 | [8] 1 | [9] 0.977 | [10] 0.946 | [11] 0.999 | [12] 0.968 | [13] 0.965 | [14] 1.06 | [15] 0.939 | [16] 0.891 | [17] 1.05 | [18] 1.06 | [19] 0.962 | [20] 0.971
